In all, about 53,000 sequences went through this assay and about 3,700 (7%) were called active.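 The calls were made as follows: active = gene knockdowns whose robust z-score for IL-1 alpha signal is at least 2 or at most -2, so actives lie on both sides; inactive = the rest.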 This excerpt belongs to a sample that is enriched for actives.
Assay: Components of the Cytosolic LPS Sensing Pathway: Gene Identification via Genome-wide siRNA Screen;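 also: robust z of the log signal after scaling to non-targeting control siRNA wells of the plate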
Conditions: RAW264.7 macrophages, IL-1a HTRF, actives lie on both sides, screened at 100 nM (by protocol), cells primed 5 h with Pam3CSK4 first
Summary of the method: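 Three distinct siRNAs per gene were tested singly at 100 nM in RAW264.7 macrophages. Following Pam3CSK4 priming and 24 hour LipidA transfection, IL-1a secretion was read by HTRF.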

z-score, active:
GGCACAUUGCUGAAGCCCATT against Aldoa -2.42
GGUCCAUUGGGAGUUUGAGTT against Slc2a6 3.14
GGAAUGAUAGAAAAUGGACTT against Gvin1 -2.16
GGUGUGGAACGACAAACAGTT against Pla2g4f -2.8
GGAAAGAAGAUCGAUUACATT against Atp11c 2.22
GGCGAACACUGUCAUGAAUTT against Spin4 3.37
GGGCAGUGAAAUCCUGUCUTT against Trim16 -2.81
GGAAAAGUGACGGUAUCUATT against Rpsa -2.04
GGGAGACCUGCUACUAUUGTT against Gtf3c2 2.58
GCAAACUCAAGGCAUACAUTT against A930017M01Rik 4.27
GGAAUACGGAUUGAUGGAGTT against Fli1 2.19
GAAGAUGCCACGCUAAAAATT against Adam34 2.73
GGUAUGCUAACAGAACACGTT against Nr1h4 3.15
GGUGCUAAGAAAAUCAAAGTT against Ryr2 3.64
GGCUUUUGAAGUAAAUACATT against Pcdhb14 2.65
GGACUUUUUCAAAGGUUUUTT against Eif4g3 2.37
GGUUCAGCUGACGUAAAAATT against BC048562 -2.1
GCAAGUGAGUUAGCAGUCATT against Atp2c1 -2.23
GCUAUUGUAGUGGUUACUGTT against Vmn2r57 2.21
CCCAUUACGCAAAUUGUUCTT against Rin3 -2.31
GGUGGUGAUUCACCUCCAATT against Tnfrsf12a -2.23
GCUUGAUCAACAAGUGGAGTT against Nup62 -2.13

z-score, inactive:
GCUGAUGGACAAAUUCCACTT against Rapgef1 0.505
GCUUUAGGUAUGGUCCUAATT against A430072C10Rik 1.23
CGUAAGUCAGUGAUGCUAUTT against Srp19 1.38
CCGAAGUCAACUAAACUUATT against Rmc1 0.732
CGAACCUGUUGACGGAUUCTT against Wnt1 0.563
CCCUGCAUUUGUCAAUUAUTT against Hnrnpl -0.161
GGAUACAGCAGUACAAAUGTT against Ces2c -0.135
GGAAGAAGAGGAUGAGAUUTT against Clcn6 -1.73
GGACUUCAGUUACAACCGGTT against Nr1h3 -0.174
GGCAUCCAGACAAGUGAUGTT against Zer1 0.699
GGCUGAGAAGCAGACUUCCTT against Dclk3 1.23
GGUGAAAAUACAUUGCCAGTT against Plk4 -0.712
GGAAAAAGAUGUCCUAUCUTT against Rufy2 -1.08
GGGAGUUUCCAGAUGUUUUTT against Gclm 0.0729
GCUUUUCACAUGAUGUGUUTT against Klrb1a -0.5
CCUAUGUCAUCAUUGGAGUTT against Tmem45a2 -0.613
GGUGCUUUAUUAGGUAUUCTT against Atp6v1g3 -1.26
GGUCCAUUGCUAAAGACUGTT against Tcf19 0.0971
GGCUGAAUCACCAGAACAUTT against Ikbke -0.644
GGUGUGUAAUGUGCGUGAGTT against Ephb3 1.11
GCCCUUGAACGGAGAAUAGTT against Brk1 -1.59
GGCUACUUCUGUACUAGGATT against Gclc -1.05
CCUUAUCUAUAACUCUGCUTT against Tirap -0.772
GGAUGUGACGCACACAUGUTT against Cdip1 1.11
GGAGAGCUGUUUGACUACATT against Melk 1.45
GCCGAGUUUACUUGUUUGATT against Exd1 0.554
GCUAGGGAUUUACCUCUUCTT against Gpr65 0.743
GGGACAAUUCUGGAUUAAATT against 9330155M09Rik -0.639
GCACUGCAACACUUGGUCCTT against Lcn12 -0.99
GGUCAGAUUAUGCUUUAGATT against Mrgpre -0.783
GCUUACUUUGGAACACAAATT against Tex18 1.22
GGAGAUACUGAAAGAGGCCTT against C1qtnf12 -1.25
GCAGGAACGUGAGGACCAUTT against Snip1 0.842
GGACAAAAGACACAUGUUGTT against Miip -0.674
GCAAUAGAAUCACAUAGGATT against Glyctk 1.35
GGUCAAACUGAAGAAGGAGTT against Slc7a7 -1.24
GGUUCUUGUUUUUACCCGCTT against Fam187b 1.19
GGCUCUGUAUCGGAAGGCUTT against Zc3h7a 0.817
GCUAAGGUCUUACUCCUGGTT against Cdca4 1.13
GCUACAACCUUGAGAAACUTT against Duoxa2 0.706
GCUCGAACAUCUCUUGGUCTT against Capn9 0.186
GCGAGAGUCACAAAGUGCATT against Rcc1l 1.35
GGCCCACAAGAAGAACAAGTT against Zfp423 1.29
GUACUUGAAACGAACUGGATT against B4galnt4 -1.68
GGAAGCAAGGAAAAUCAUGTT against Lpo -0.289
GGUUUUGCACAGCAUUGGUTT against Efna1 -1.02
GGAAACCUGAUUGCAUAUGTT against Nup37 -0.259
GGGUGUACCUUAUGUAUUATT against Prpf4 1.03
GCGAUUUAUUGCCAAGCCCTT against Cers5 0.596
GGUUUAGGUUUCAUAAUCCTT against Ostc -0.338
GGCCUAUUUUUUCAUAGUUTT against Ptprs 0.0729
GCUGAAAGGAAUGUGCUCATT against Hspa8 -1.57
GCACUGCCAGAGGUUCUGUTT against U90926 -0.107
GCACCAUGAAUUCUAUUGCTT against Kcnmb1 -0.24
GGGCCUUCUGAUUUAAAAGTT against Slc43a3 -1.01
GGUUAUAUUAUGUAGCCUATT against Klf17 0.332
GCCAUUAAAGGUAACACUGTT against Tmbim7 0.0423
GCCUAGAAAGUCUGAAUAATT against Ifng 0.203
CCUAAGCCCUCUAAGGCAATT against Pik3r2 -0.753
GGAGAUUUACUGCUCGCUGTT against Pik3r6 0.0343
GCUCUAAAUGAACAUCUCATT against Snai3 0.322
CCAAUGGCGAGACAACUACTT against Aldoa 0.182
GGAUGAGAAAUACUUUCGGTT against C8a 0.126
GGAAGUCCUAUGAUUAAACTT against Zfand1 -0.633
GGAUUGGGUUACAUACAGATT against Scgb2b2 -0.0731
GCCCUAUUCCCAACUAUUCTT against Nefl -0.481
GGGAACAAAAACAUAAAAGTT against Otub2 -1.17
AUCCAUUUUGUGCUAGGCATT against Cacfd1 0.473
GGACUGUUUGGAUUGCAUATT against Dock7 0.891
GGCACUCUUGUUGAAAUUCTT against H6pd 0.756
GGACAUUUGAUAUUGAAGATT against B3gnt2 -1.88
UUAGCCACUCAUUGUUCCATT against Olfr1303 -0.133
GGUUCAUUGUGUCUCUGGCTT against Grk1 -0.378
GGGACAUUAAUAAACCUGATT against Omg -0.269
GCAAAUGGUGCAUACGUGATT against Slc35d1 0.211
GGAACACCACCUUAGAGAUTT against Hnrnpa2b1 1.52
AUAAGGAUGUCCAUCUUGCTT against Olfr884 -1.17
CCAGUCACUAUUUGAGUGUTT against Erg 1.9
GCAACAAUUCUAACAGCUGTT against Lhfpl5 -0.138
GGCAUAAACCACUUCCAGCTT against Dedd2 0.342
GGGUUUAUGGGCAUGUCCCTT against Adipor2 -0.964
GGUGUUGUUUCGAAUUAUUTT against Xrn1 0.44
GGCGGACGUGAAGAACUUGTT against Letmd1 1.28
GGACCUUUCUGAAGUCCAATT against Ahsp -0.0978
GCUAUGAAGCAAUUGUGGATT against Fasn -0.527
GGUACUUUGGAAAGAAGAGTT against Yeats4 -1.27
